Test results: the supplement of paper PMC11732987, “Enantioselective OTUD7B fragment discovery through chemoproteomics screening and high-throughput optimisation” (Communications Chemistry, 2025)

Columns and labels:
Test in all cases: log2 ratio of Biotin-Ahx-Ub-VS probe labelling (fragment/DMSO); higher = less target engagement (more negative = stronger competition), active = hit call of the paper (q ≤ 0.05, log2 ratio ≤ -1)
Details in all cases: compound concentration: 200 uM; treatment time: 3 h
OTUD6B = biological target: T1, OTUD6B (UniProt Q8N6M0)
T1 sequence (whole entry): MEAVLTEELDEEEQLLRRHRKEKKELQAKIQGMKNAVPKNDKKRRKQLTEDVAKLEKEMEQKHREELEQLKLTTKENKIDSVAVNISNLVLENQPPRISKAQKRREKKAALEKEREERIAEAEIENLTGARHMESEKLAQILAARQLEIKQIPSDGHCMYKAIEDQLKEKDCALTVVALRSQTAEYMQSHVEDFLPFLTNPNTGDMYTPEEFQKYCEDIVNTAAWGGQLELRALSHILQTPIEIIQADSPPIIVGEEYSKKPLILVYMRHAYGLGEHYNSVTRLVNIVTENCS
How it was run: (§1)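 HEK293T lysate, 495 µg per sample in Tris/CHAPS/IGEPAL buffer with protease inhibitors, was treated in triplicate with fragment at 200 µM or vehicle for 3 h and then with Biotin-Ahx-Ub-VS at 0.5 µM final for 1 h. Labelled DUBs were NeutrAvidin-enriched, digested with LysC and trypsin, and run by diaPASEF LC-MS/MS. Spectronaut label-free quantities were global-median-normalised, and values are average log2 fragment/vehicle ratios by unpaired t-test on proteins with ≥2 unique peptides.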

OTUD7B = biological target: T2, OTUD7B (UniProt Q6GQQ9)
T2 sequence (whole entry): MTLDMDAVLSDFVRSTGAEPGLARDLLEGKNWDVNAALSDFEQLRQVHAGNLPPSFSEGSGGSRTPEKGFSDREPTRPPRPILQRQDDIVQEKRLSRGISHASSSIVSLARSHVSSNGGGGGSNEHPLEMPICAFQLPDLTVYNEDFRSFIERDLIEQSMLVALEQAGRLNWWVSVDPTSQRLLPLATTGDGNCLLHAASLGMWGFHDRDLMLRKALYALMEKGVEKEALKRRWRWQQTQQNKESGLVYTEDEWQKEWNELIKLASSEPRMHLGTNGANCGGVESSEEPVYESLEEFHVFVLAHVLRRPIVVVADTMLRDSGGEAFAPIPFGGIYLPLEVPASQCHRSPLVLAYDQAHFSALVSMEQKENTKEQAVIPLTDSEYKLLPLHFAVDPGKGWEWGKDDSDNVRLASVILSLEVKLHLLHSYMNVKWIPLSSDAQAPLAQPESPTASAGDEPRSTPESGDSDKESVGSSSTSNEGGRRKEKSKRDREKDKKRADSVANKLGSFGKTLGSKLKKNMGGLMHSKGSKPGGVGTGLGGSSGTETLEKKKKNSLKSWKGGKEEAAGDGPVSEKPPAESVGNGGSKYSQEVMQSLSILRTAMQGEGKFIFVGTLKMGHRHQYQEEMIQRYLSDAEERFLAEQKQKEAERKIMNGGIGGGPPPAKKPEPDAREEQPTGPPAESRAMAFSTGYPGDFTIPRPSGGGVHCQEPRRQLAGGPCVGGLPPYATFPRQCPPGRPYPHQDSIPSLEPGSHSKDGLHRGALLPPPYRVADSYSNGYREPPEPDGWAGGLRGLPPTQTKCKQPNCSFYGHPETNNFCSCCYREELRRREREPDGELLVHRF
How it was run: as §1

PRPF8 = PRPF8 (UniProt Q6P2Q9)
How it was run: as §1

PSMD7 = biological target: T3, PSMD7 (UniProt P51665)
T3 sequence (whole entry): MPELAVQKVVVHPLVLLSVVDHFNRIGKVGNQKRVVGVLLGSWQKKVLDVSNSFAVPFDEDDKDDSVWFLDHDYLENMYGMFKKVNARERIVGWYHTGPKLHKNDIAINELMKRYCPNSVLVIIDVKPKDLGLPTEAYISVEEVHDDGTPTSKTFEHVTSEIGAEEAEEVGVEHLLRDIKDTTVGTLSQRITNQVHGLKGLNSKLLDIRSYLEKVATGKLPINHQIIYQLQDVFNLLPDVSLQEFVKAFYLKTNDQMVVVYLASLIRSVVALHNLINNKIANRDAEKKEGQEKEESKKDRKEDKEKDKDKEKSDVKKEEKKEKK
How it was run: as §1

UCHL1 = UCHL1 (UniProt P09936)
Chain of UCHL1 (P09936 whole entry, looked up): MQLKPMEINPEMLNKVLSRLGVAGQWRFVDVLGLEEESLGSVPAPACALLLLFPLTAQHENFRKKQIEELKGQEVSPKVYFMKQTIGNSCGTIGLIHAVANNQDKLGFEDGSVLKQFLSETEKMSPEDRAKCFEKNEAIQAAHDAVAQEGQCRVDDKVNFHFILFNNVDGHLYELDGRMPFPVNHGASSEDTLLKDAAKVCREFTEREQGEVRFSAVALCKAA
How it was run: as §1

UCHL3 = biological target: T4, UCHL3 (UniProt P15374)
T4 sequence (whole entry): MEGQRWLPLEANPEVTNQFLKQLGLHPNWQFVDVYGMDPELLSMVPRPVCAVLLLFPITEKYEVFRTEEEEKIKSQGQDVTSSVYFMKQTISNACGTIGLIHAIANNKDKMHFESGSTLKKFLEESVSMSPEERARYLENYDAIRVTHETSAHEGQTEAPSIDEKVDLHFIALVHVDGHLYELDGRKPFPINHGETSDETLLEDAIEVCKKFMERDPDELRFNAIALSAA
How it was run: as §1

UCHL5 = biological target: T5, UCHL5 (UniProt Q9Y5K5)
T5 sequence (whole entry): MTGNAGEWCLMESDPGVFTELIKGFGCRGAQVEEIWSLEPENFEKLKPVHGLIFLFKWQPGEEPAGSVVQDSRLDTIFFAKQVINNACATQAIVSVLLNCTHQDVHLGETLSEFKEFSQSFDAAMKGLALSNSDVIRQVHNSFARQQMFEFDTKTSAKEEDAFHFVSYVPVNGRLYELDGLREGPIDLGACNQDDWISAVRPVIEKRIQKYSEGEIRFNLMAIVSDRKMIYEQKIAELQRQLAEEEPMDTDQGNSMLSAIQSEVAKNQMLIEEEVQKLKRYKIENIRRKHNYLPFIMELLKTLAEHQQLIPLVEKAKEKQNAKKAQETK
How it was run: as §1

USP10 = USP10 (UniProt Q14694)
Chain of USP10 (Q14694 whole entry): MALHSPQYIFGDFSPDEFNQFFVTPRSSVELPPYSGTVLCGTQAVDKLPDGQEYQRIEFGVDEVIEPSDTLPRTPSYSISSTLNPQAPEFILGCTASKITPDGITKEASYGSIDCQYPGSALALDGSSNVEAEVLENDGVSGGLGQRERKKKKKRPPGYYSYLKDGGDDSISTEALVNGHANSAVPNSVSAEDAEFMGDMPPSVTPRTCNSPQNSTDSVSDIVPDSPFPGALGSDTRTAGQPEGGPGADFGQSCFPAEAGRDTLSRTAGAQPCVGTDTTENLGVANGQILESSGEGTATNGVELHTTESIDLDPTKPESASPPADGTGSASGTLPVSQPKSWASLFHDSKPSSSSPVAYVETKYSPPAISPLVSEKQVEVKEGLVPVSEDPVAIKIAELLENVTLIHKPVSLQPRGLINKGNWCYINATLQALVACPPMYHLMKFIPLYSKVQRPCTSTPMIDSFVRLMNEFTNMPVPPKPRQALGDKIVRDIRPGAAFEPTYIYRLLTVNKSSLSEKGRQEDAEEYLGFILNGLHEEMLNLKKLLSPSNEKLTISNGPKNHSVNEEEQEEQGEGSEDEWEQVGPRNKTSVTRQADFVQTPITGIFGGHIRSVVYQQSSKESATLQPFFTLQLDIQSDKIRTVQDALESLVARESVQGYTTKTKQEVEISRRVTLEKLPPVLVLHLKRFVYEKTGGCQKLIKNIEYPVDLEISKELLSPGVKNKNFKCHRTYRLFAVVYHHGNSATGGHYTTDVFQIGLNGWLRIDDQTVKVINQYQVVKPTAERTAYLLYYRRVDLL
How it was run: as §1

USP15 = biological target: T6, USP15 (UniProt Q9Y4E8)
T6 sequence (whole entry): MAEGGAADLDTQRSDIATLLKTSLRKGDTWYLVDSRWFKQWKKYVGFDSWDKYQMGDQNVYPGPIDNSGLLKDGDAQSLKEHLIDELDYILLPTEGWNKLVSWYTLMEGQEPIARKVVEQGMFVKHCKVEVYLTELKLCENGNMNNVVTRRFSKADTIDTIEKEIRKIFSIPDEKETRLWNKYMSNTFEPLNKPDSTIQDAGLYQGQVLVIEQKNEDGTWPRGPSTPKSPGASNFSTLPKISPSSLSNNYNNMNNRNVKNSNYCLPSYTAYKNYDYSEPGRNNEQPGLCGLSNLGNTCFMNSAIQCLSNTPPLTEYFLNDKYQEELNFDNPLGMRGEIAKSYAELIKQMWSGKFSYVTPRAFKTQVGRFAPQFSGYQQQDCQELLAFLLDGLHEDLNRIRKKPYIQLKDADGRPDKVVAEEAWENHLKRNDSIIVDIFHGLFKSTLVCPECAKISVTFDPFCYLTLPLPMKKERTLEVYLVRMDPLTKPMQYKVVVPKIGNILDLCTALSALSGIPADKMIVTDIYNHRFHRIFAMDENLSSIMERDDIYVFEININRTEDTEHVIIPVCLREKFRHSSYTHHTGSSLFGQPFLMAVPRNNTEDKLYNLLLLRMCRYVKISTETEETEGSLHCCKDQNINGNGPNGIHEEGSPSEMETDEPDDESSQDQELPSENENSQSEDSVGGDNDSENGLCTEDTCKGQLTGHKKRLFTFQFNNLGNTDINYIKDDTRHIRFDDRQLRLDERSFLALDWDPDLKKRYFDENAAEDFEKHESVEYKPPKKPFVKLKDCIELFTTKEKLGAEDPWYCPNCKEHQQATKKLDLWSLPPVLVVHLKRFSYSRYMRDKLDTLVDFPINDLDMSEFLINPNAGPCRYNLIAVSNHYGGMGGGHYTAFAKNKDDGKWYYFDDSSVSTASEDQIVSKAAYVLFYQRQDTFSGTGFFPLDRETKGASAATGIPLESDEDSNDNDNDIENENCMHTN
How it was run: as §1

USP16 = USP16 (UniProt Q9Y5T5)
Chain of USP16 (Q9Y5T5 whole entry, looked up): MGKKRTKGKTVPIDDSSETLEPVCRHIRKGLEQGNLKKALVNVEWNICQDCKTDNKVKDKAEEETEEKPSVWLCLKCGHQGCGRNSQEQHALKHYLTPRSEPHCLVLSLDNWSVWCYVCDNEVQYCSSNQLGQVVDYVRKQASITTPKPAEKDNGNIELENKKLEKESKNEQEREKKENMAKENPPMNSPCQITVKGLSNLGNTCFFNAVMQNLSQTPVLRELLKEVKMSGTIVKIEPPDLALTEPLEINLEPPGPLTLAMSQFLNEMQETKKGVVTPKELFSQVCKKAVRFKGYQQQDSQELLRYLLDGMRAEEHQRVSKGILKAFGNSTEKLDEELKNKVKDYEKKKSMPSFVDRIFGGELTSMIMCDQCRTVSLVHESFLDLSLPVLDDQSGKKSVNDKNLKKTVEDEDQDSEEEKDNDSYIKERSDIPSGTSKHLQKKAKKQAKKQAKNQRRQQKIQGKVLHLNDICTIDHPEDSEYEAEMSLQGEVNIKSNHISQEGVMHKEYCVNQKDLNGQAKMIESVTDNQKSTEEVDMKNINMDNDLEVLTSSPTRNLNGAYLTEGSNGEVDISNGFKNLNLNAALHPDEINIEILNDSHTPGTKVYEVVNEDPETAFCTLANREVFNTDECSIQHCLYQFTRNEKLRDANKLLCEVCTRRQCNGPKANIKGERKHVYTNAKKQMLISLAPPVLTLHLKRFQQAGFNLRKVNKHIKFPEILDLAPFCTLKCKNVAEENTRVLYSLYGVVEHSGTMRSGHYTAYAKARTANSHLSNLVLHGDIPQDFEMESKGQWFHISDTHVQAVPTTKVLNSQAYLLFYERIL
How it was run: as §1

Measured: log2 ratio of Biotin-Ahx-Ub-VS probe labelling

O=C(CCl)NCCc1ccc2c(c1)OCCO2
active: UCHL1 -1.2
inactive: OTUD6B -0.218 | OTUD7B -0.434 | PRPF8 0.0207 | PSMD7 -0.153 | UCHL3 -0.0656 | UCHL5 -0.156 | USP10 -0.3 | USP15 -0.184 | USP16 0.248
